# Results filed as inconclusive are left out. Activity calls are given as the source filed them. Calls come from the whole dose curve; as a rule, active = well fitted inhibition curve with a large enough effect; inconclusive = small, poorly fitted or top-dose-only effect; inactive = no such curve, though single readings can be large or run the other way.
# Assay: InCell qHTS Assay for Inhibitors of the mTORC1 Signaling Pathway in MEF (Tsc2-/-, p53-/-) Cells: Hit Validation;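 note: phospho-S6 Ser235/236 signal normalized to propidium iodide cell count per well; nearly all actives have a fitted effect of over 75% in size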
# Conditions: phospho-rpS6 immunofluorescence, 24 h; activity change, negative = inhibition: at 38.3 µM (top of the series)
# Potency is the fitted concentration of half-maximal effect.
Compound,"activity change, negative = inhibition",Potency
Cc1oc2c(cc(NS(=O)(=O)c3ccc(C(C)C)cc3)c3ccccc32)c1C(=O)OCc1ccccc1,-1.72%,–
CC(=O)Nc1cccc(NC(=O)C(=O)NCCc2sc(-c3ccccc3)nc2C)c1,-9.58%,–
Cc1ccccc1C(=O)N1CCN(CCc2ccccn2)CC1,-100%,–
COc1cc(OC)cc(C(=O)NCc2ccc3c(c2)CCN3C(=O)c2ccccc2)c1,-100%,–
COc1cc(Nc2nc(SCC(=O)c3ccc(Cl)c(Cl)c3)nc3ccccc23)cc(OC)c1,-16.4%,–
CCOc1ccc(C(=O)NCCc2sc(-c3ccc(C)cc3)nc2C)cc1,-100%,–
Cc1cccc(OCc2ccc(-c3nc(C#N)c(NCCN(C)C)o3)o2)c1,-100%,–
COC(=O)c1ccccc1NC(=O)c1nc(S(=O)(=O)Cc2cccc(C)c2)ncc1Cl,–,3.69 µM (active)
COc1cc(C(=O)Nc2ccc(NC(=O)c3ccc(C(C)(C)C)cc3)cc2)cc(OC)c1OC,-100%,–
CCN1C(=O)c2ccccc2Sc2ccc(NC(=O)Cc3ccc(OC)cc3)cc21,-100%,–
CC(C)Oc1cccc(C2CC(=O)Nc3cc4c(cc32)OCO4)c1 (stereo unspecified),-9.58%,–
COc1ccc(OCC(=O)NCc2ccc3c(c2)CCN3C(=O)c2cccc(C)c2)cc1,-100%,–
CCOc1ccccc1NC(=O)CN1C(=O)C(=O)c2ccccc21,-100%,–
Cc1cccc(NC(=O)c2c(N)sc3c2CCC(C)C3)c1 (stereo unspecified),-100%,–
COc1ccc(S(=O)(=O)N(CCc2ccccc2)CC(=O)Nc2cccc(OC)c2)cc1,-100%,–
CCOC(=O)c1cnc2ccc(OCC)cc2c1NCCc1ccc(OC)c(OC)c1,-100%,–

# — PubChem BioAssay AID651791 (National Center for Advancing Translational Sciences (NCATS), 2012)
